Assay outcomes as filed in PubChem BioAssay.
In the library only some 2.8% were active in any assay of this set; here they are far more common.
AHR activator: activates the human aryl hydrocarbon receptor; P35869; AHR-responsive luciferase reporter cells, luminescence; activation, % at 5 µM; 2.5% of 320,000 active; in the data active = activation above about 47%;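 note: 0% = vehicle wells and 100% = reference agonist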
Target sequence (P35869 whole entry, looked up): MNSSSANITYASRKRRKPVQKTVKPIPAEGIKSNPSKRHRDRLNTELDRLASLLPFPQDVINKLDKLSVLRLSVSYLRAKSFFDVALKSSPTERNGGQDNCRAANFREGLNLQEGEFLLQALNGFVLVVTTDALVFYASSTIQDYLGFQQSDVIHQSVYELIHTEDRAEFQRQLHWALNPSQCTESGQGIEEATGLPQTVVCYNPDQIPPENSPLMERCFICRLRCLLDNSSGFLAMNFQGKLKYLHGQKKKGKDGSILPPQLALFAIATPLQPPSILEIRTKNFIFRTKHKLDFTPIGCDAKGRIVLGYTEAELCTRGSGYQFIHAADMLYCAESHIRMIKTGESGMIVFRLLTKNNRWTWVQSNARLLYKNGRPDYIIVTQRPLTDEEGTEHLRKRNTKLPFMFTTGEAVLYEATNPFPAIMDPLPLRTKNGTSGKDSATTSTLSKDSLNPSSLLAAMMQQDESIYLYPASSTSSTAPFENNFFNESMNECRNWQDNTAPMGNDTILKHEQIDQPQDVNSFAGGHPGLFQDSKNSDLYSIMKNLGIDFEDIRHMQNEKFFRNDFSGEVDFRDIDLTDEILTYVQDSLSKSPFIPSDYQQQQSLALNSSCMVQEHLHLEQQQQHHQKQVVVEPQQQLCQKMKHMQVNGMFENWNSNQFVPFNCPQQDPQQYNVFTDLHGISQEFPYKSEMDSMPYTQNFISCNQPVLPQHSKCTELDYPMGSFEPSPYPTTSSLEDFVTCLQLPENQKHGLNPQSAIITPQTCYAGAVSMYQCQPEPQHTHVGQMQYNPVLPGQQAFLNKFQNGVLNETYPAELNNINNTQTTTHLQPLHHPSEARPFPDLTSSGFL
HIF activator: HIF pathway transcriptional activation; activation, % at 7.5 µM (by protocol); 0.32% of 300,000 active; U2OS HRE-luciferase reporter, luminescence; normalized: DMSO 0%, desferrioxamine 100%; AID 1910;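 active = mean activation of at least 10% of the iron chelator positive control signal, with at least half of replicates also reaching 10%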
p-CIP stab down: compounds decreasing mouse p/CIP protein stability. decrease of EGFP signal, % at 10 µM. F442A p/CIP-EGFP cells, EGFP fluorescence, 16 h. 0.01% of 290,000 active;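 active = EGFP signal decrease of at least 30% at 10 µM or well 3 SD below plate mean, unless failing retest; inactive = the rest, including hits failing retest or dose response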
PolyA inhibitor: blocks polyadenylation in yeast reporter cells. activity score, % at 12 µM. AID 1875. S. cerevisiae SKY197-pL101 polyadenylation reporter, beta-gal luminescence; efflux-impaired pdr1/pdr3 knockout yeast; score 100 = 6 SD above DMSO. 0.02% of 300,000 active;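 active = lowest replicate activity score at least 50, where 100 means six control SD above control mean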;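 note: yeast exposed to compound for 9 h at 30 °C; higher score means more reporter readthrough which indicates perturbed polyadenylation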
Platelet DG rel: platelet dense granule release activity; 0.22% of 300,000 active; human platelet-rich plasma, SFLLRN dense granule ATP release, luminescence; inhibition, %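 (compounds screened at 7.5 µM in platelet-rich plasma)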;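 active = mean replicate score, as percent of positive control, at or above 50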
* = called active by the depositor; nt = no result shown.

SMILES | AHR activator | HIF activator | p-CIP stab down | PolyA inhibitor | Platelet DG rel
COc1ccccc1OC(=O)c1ccc(SC)cc1OC | 4.4 | 0.3 | 6.0 | -8.0 | nt
CC1(C)COC(/C=C/c2ccc([N+](=O)[O-])cc2)=N1 | 50.5* | -3.6 | 2.1 | -5.3 | 1.0
O=C(OCc1nc2ccccc2c(=O)[nH]1)c1cccs1 | 55.2* | 0.4 | -7.0 | 0.2 | -3.8
O=C1c2ccccc2C(=O)C1c1ccc2ccccc2n1 | 60.2* | -0.4 | 33.3 | -31.6 | 17.7
COC(=O)c1c(-c2ccccc2)noc1-c1ccccc1 | 52.8* | 1.3 | nt | -35.1 | -15.8
C/C(=N\NC(=O)COc1ccccc1[N+](=O)[O-])c1cccs1 | 57.4* | 3.8 | -11.1 | -7.7 | 6.4
Cc1ccc(-c2csc(Nc3ccccn3)n2)cc1 | 42.7 | -0.2 | -3.7 | -4.0 | 6.2
COc1ccc(-c2cc(=O)oc3c(C)c(OC(C)C(=O)NCc4ccccn4)ccc23)cc1 (centres undefined) | -1.4 | -0.1 | -7.4 | -4.4 | 0.4
O=C(COc1ccccc1[N+](=O)[O-])Nc1ccc(Br)cc1 | 52.7* | nt | -13.7 | nt | nt
CCCc1cc(C(=O)N/N=C/c2ccc(CC)s2)c2ccccc2n1 | 41.1 | -0.6 | -1.5 | -13.5 | -0.7
CCN(CC)C(=O)Oc1ccc2c(c1)O/C(=C\c1ccco1)C2=O | 3.6 | 0.7 | -2.9 | 59.5* | -4.2
CCOC(=O)c1[nH]c2ccc(OC)cc2c1NC(=O)c1ccc(OC)c(OC)c1 | 2.9 | -0.5 | 0.0 | 5.2 | 8.5
Cc1cc(C)c2c(N)c3ccccc3nc2n1 | 23.0 | 19.8* | -5.7 | 10.2 | -1.0
O=C(Nc1ccc(O)cc1)c1ccc(C(=O)c2ccccc2)o1 | -1.8 | -1.8 | 5.8 | -6.0 | -3.8
CCN1CCN(CCCNC(=O)C2CCN(c3nnc(-n4cccc4)s3)CC2)CC1 | 0.3 | 0.2 | 6.4 | 11.1 | -4.4
COc1ccc(-c2oc3ccc(N4CCOCC4)cc3c2C#CC2(O)CCCCC2)cc1 | 68.6* | 1.7 | nt | -10.5 | -0.9
Cc1cc(-c2nc3ncccc3o2)ccc1N | 8.6 | 3.5 | -7.6 | -5.2 | 7.9
CCOCCCn1c(=S)[nH]c2cc(C(=O)NCCCN(CC)CC)ccc2c1=O | 0.7 | -0.4 | 5.4 | 4.3 | 1.0
C#CCOn1c(-n2nc(C)cc2C)nc2ccccc2c1=O | 4.0 | -38.1 | -6.1 | -2.4 | 1.0
CC(=O)Nc1ccc(NC(=O)CC2Nc3cccc4cccc(c34)NC2=O)cc1 (centres undefined) | 24.2 | -0.4 | -12.8 | 14.2 | -21.9
COc1cc(NC(=S)N2CCN(C/C=C/c3ccccc3)CC2)cc(OC)c1 | 8.1 | 0.0 | 1.9 | -7.6 | 56.6*
Cc1ccsc1/C=N/Nc1nc2ccccc2s1 | 70.5* | 0.7 | 3.8 | -36.7 | -2.2
Cc1cccc(OCC(=O)N/N=C/c2cn[nH]c2-c2ccc(Cl)c(Cl)c2)c1 | 47.1* | -1.0 | 8.4 | 1.5 | nt
Cc1sc(NC(=O)Nc2ccccc2)c(C(N)=O)c1C | 53.3* | 3.6 | 6.0 | -8.0 | -2.8
O=C1Nc2ccc(Br)cc2C1Cc1ccccc1F (centres undefined) | 57.3* | 0.3 | -5.6 | 15.7 | -1.2
SMILES | AHR activator | HIF activator | p-CIP stab down | PolyA inhibitor | Platelet DG rel
C(=N\Nc1nc(-c2cccnc2)nc2ccccc12)/c1ccccc1 | 58.0* | 0.2 | 1.5 | 0.4 | 25.0
Cc1ccc(NC(=O)c2ccc(Cl)c(S(=O)(=O)N3CCCC3)c2)nc1 | 5.3 | 0.7 | nt | -1.4 | -7.7
O=[N+]([O-])c1cc(C=Nc2cccc3c(O)cccc23)ccc1Cl | 24.5 | -2.8 | -6.4 | -8.7 | -17.1
O=C(Nc1cccc(-c2cn3c(n2)SCC3)c1)c1ccc2c(c1)OCO2 | 50.2* | 0.6 | -4.4 | -6.1 | 0.3
C[C@H](NC(=O)c1ccccc1Cl)C(=O)OCc1cn2cc(Cl)ccc2n1 | -0.4 | 0.0 | nt | 0.4 | -9.6
COC(=O)c1nn(-c2ccc3c(c2)CCN3C(C)=O)cc1O | 1.2 | -3.7 | 9.3 | -5.8 | 52.0*
O=[N+]([O-])c1cccc(-c2ccc(/C=N/NC(=S)Nc3ccccc3)o2)c1 | 64.8* | 0.8 | -7.0 | -15.5 | 1.0
COc1ccc(Cl)cc1Nc1nc(-c2sc(NC(=O)c3ccccc3)nc2C)cs1 | 95.0* | 1.6 | -8.6 | 0.1 | 9.5
S=C(Nc1ccccc1Cl)Nc1ccc(Cl)cc1Cl | 3.6 | 0.6 | -11.1 | -7.0 | -0.8
COc1cccc([C@@H]2Oc3ccc(OC)cc3C(=O)[C@H]2OC(=O)Nc2cc(OC)c(OC)c(OC)c2)c1 | 9.6 | nt | -5.8 | nt | nt
COc1ccc(CNC(=O)CN(c2ccc(C)cc2)S(=O)(=O)c2c(C)nn(C)c2C)cc1 | 1.2 | 0.0 | 4.8 | -4.4 | -3.0
Cc1nc(SC(C)C(=O)c2c(N)n(C)c(=O)n(C)c2=O)c2c(C)c(C)sc2n1 (centres undefined) | 10.1 | -0.2 | nt | -18.9 | -1.3
COc1ccc(/C=N/Nc2nc3ccccc3s2)cc1O | nt | -4.1 | 6.4 | -21.9 | 53.6*
O=C(CCCCCCC(=O)Nc1ccccc1)NO | -4.1 | 190.4* | nt | -18.0 | 1.9
Oc1ccc(-c2nc3ccccn3c2NCc2ccc3c(c2)OCO3)cc1 | 70.7* | nt | -30.2 | nt | nt
O=C(c1cccn2c(=O)c3cc(Cl)ccc3nc12)N1CCOCC1 | 90.7* | 0.0 | 0.7 | 8.2 | 7.5
COc1ccccc1CNC(=O)C1CCC(CNS(=O)(=O)c2ccccc2)CC1 (centres undefined) | 2.7 | 0.4 | 2.4 | 14.7 | 3.7
COc1ccc(C(=O)Nc2ccc3ccccc3c2)cc1OC | 1.6 | 4.3 | 0.6 | 0.9 | -4.4
COc1cc2c(cc1OC)-c1cc(Nc3ccc(F)cc3)nc(=O)n1CC2 | 3.3 | -23.5 | 0.3 | 9.1 | 94.7*
C=CCCC(=O)Nc1nc(C)c(-c2csc(Nc3cc(Cl)ccc3OC)n2)s1 | 72.0* | 0.5 | 2.4 | 21.2 | -4.9
NC(=O)C1(N2CCCCC2)CCN(C(=O)c2cccn3c(=O)c4cc(Cl)ccc4nc23)CC1 | 26.1 | -0.2 | -3.1 | 15.2 | -3.2
CCN(C(=O)CN1CCC(C(=O)OC)CC1)c1c(N)n(Cc2ccccc2)c(=O)[nH]c1=O | 0.2 | nt | nt | nt | nt
CSc1nnc(CSc2cc(C)nc(N(C)C)n2)o1 | -0.2 | 0.6 | -13.8 | 3.8 | -5.3
O=C(Nc1cccnc1)c1cccc([N+](=O)[O-])c1 | 4.3 | -0.4 | -4.7 | -23.1 | -0.2
COc1ccc(Nc2nc(C)cc(C)c2C#N)c(OC)c1 | 34.0 | -1.1 | 0.6 | 4.8 | -1.0
SMILES | AHR activator | HIF activator | p-CIP stab down | PolyA inhibitor | Platelet DG rel
CCCCCCn1c(O)c(/C=C2\C=NN=C2c2ccccc2)sc1=S | 16.2 | -0.3 | -15.6 | -3.5 | 23.2
O=C(/C=C/c1ccccc1)NC(=S)Nc1ccc(CN2CCOCC2)cc1 | 2.9 | -0.4 | -2.2 | -14.0 | 1.4
Cc1nc2ccccc2c(=O)n1/N=C/c1ccccc1O | 13.8 | 2.0 | 4.9 | -0.2 | 13.7
COc1ccc(NC(=O)c2oc3ccccc3c2NC(=O)c2ccco2)cc1 | 69.2* | 0.3 | 3.3 | -0.6 | -1.6
Cn1c(=O)c(C(=O)NNC(=O)c2ccccc2Cl)c(O)c2ccccc21 | 36.0 | 0.1 | -7.3 | 88.4* | 3.0
COc1cc(C(=O)NNc2nc3cc4c(cc3s2)OCO4)cc(OC)c1OC | 9.9 | 0.2 | 5.2 | 1.6 | -7.3
